Experimental findings from PubChem BioAssay are described below.

The source made the active and inactive calls. Unless noted, the rule behind the calls is not given here.

The subject of assay [1] is Wnt5a (protein binding on small-molecule microarray). Nature of the assay: small molecules binding Wnt5a protein – biophysical, small-molecule microarray, 635/667 nm fluorescence, primary screen (AID 1142).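 Note: fluorescence read at 667 nm with signal to noise per printed feature.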 The note with it: 635 nm fluorescence, higher = more signal.
Assay [2] is described as follows: ATP-based viability of Huh7 replicon cells – cell-based, CellTiter-Glo luminescence, basal, 48 h, cytotoxicity control for HCV replication inhibitor project, primary screen (AID 1143).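 Note: Huh7 hepatoma cells carrying a hepatitis C replication reporter with no stimulus; test concentration not given here.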 The note with it: higher = more signal, called active from +8 up or from −8 down. Background: In antiviral work, replicon cells carry a viral genome segment that copies itself.
Assay [3] is described as follows: Pseudomonas biofilm growth suppression – PAO1 strain, BacTiter-Glo luminescence, LB-PBS, primary screen (AID 1144). The note with it: P. aeruginosa PAO1 biofilm, 12 h, higher = more signal.
Assay [4] in a line: basal CRE-LacZ reporter activity in PC12 – cell-based, unstimulated, primary screen (AID 1145). The note with it: no forskolin, luminescence, 4.5 h, higher = more signal, called active from +8 up or from −8 down.
Assay [5] can be described thus: forskolin-driven CRE-LacZ activity in PC12 – cell-based, CRE-LacZ reporter, forskolin-stimulated, primary screen (AID 1146).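 Note: PC12 cells with 6xCRE LacZ reporter stimulated by forskolin 10 µM; beta-galactosidase reporter signal reflecting CREB driven transcription.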 The note with it: luminescence, 4.5 h, higher = more signal, called active from +8 up or from −8 down.
For assay [6], the target named is Streptavidin (Streptomyces avidinii) (UniProt P22629). Nature of the assay: compounds binding control protein streptavidin – biophysical, small-molecule microarray, 635/667 nm fluorescence, artefact control for SMM compound annotation, primary screen (AID 1147).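 Note: signal reflects streptavidin binding to arrayed compounds as a control protein.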 The note with it: higher = more signal.
The nature of assay [7]: probe aInhba binding on compound microarray – biochemical, small-molecule microarray, 635/667 nm fluorescence, primary screen (AID 1148).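 Note: score merges 667nm spot fluorescence with signal-to-noise for antibody binding to printed compounds.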 The note with it: higher = more signal.
For assay [8], the target named is Torsin-1A (Homo sapiens) (UniProt O14656). Briefly: TOR1A wild-type binding on microarray – cell lysate, small-molecule microarray, lysate, 635/667 nm, primary screen (AID 1149). The note with it: COS7 hTOR1A-WT lysate, 635 nm fluorescence, higher = more signal.
Assay [9] shares this target. Nature of the assay: torsin A mutant lysate binding on microarrays – cell lysate, small-molecule microarray, COS7 lysate, 635/667 nm fluorescence, primary screen (AID 1150).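 Note: score pools 667 nm emission and signal to noise measuring lysate protein binding.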 The note with it: COS7 hTOR1A mutant lysate, 635 nm fluorescence, higher = more signal.
Assay [10] deals with Sonic hedgehog protein (Shh). Nature of the assay: Sonic hedgehog microarray binding compounds – biochemical, small-molecule microarray, 635/667 nm fluorescence, primary screen (AID 1151).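 Note: Shh protein binding to compounds spotted on small-molecule microarray slides; score combines spot fluorescence intensity with signal-to-noise across triplicate slides.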 The note with it: 635 nm fluorescence, higher = more signal.
Assay [11] is described as follows: optical density shifts of acrAB sulA E. coli – strain DRC41, OD650, 48 h, E. coli filamentation inducer project, primary screen (AID 1152).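 Note: E. coli MC1000 strain DRC41 lacking acrAB efflux pump and sulA.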 The note with it: higher = more signal, called active from +8 up or from −8 down.
The nature of assay [12]: probe aLefty1 binding on compound microarray – biochemical, small-molecule microarray, 635/667 nm fluorescence, primary screen (AID 1153).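 Note: score merges spot fluorescence with signal-to-noise ratio from the scanned slide images.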 The note with it: higher = more signal.
Assay [13] can be described thus: plasmodial surface anion channel blockers, osmotic lysis – cell-based, P. falciparum Indochina, OD700, 1 h, primary screen (AID 1154). The note with it: P. falciparum Indochina infected RBC osmotic lysis, higher = more signal, called active from +8 up or from −8 down.
Assay [14] is described as follows: plasmodial surface anion channel blockers, osmotic lysis – cell-based, P. falciparum Indochina, OD700, 2 h, primary screen (AID 1155).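 Note: lysis reports solute entry through the parasite surface anion channel PSAC.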 The note with it: P. falciparum Indochina infected erythrocytes, higher = more signal, called active from +8 up or from −8 down.
A short description of assay [15]: changes in parasitized red cell lysis, either direction – P. falciparum Indochina, OD700, 3 h, PSAC antagonist project, primary screen (AID 1156). The note with it: P. falciparum-infected erythrocytes, osmotic lysis, higher = more signal, called active from +8 up or from −8 down.
Assay [16] can be described thus: plasmodial surface anion channel blockers, osmotic lysis – cell-based, P. falciparum Indochina, OD700, 18 h, primary screen (AID 1157). The note with it: P. falciparum Indochina infected erythrocytes, osmotic lysis OD700, 18 h; higher = more signal, called active from +8 up or from −8 down.
The nature of assay [17]: S6 kinase pathway phospho-S6 level changes – cell-based, A549, cytoblot, luminescence, serum-stimulated, primary screen (AID 1158).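 Note: serum-stimulated A549 lung adenocarcinoma cells; signal is phosphorylated S6 detected by cytoblot immunostaining with HRP secondary.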 The note with it: 5 h, higher = more signal.
Assay [18] concerns the target NADPH oxidase 2 (Homo sapiens) (UniProt P04839). Briefly: compounds shifting NOX2 Amplex Red fluorescence – cell-based, HEK293-NOX2, PMA-stimulated, NOX inhibitor project, primary screen (AID 1159). Note: test concentration not given here. The note with it: 45 min, higher = more signal, called active from +8 up or from −8 down.
Assay [19] deals with NADPH oxidase 4 (Homo sapiens) (UniProt Q9NPH5). Nature of the assay: compounds shifting NOX4 Amplex Red fluorescence – cell-based, HEK293-NOX4, tetracycline-induced, NOX inhibitor project, primary screen (AID 1160). The note with it: HEK293-NOX4, Amplex Red H2O2 fluorescence, 45 min; higher = more signal, called active from +8 up or from −8 down.
In assay [20] the target is NADPH oxidase 5 (Homo sapiens) (UniProt Q96PH1). Briefly: compounds shifting NOX5 Amplex Red fluorescence – cell-based, HEK293-NOX5, NOX inhibitor project, primary screen (AID 1161). The note with it: HEK293-NOX5, ionomycin, 45 min, higher = more signal.
Sequence of NADPH oxidase 5 (Homo sapiens) (Q96PH1 whole entry, looked up): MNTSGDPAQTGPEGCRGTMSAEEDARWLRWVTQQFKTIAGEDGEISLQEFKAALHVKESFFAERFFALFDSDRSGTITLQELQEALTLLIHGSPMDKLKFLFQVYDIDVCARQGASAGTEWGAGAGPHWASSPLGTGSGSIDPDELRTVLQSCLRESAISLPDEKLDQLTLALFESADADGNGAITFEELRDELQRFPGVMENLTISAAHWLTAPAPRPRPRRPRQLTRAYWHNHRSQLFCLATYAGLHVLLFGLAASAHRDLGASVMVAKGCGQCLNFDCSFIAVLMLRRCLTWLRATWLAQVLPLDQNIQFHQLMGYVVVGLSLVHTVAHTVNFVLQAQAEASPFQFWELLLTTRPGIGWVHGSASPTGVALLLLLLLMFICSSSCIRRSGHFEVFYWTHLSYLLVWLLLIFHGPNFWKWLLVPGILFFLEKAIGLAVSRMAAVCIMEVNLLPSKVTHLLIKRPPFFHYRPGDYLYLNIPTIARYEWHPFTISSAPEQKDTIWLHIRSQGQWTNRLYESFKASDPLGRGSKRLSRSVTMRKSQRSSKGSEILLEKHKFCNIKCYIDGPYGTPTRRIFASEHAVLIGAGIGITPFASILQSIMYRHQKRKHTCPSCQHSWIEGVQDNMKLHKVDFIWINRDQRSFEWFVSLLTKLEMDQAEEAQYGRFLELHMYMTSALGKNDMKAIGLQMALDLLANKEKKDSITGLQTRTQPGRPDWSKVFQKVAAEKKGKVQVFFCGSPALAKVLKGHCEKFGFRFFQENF

Sequence of NADPH oxidase 4 (Homo sapiens) (Q9NPH5 whole entry, looked up): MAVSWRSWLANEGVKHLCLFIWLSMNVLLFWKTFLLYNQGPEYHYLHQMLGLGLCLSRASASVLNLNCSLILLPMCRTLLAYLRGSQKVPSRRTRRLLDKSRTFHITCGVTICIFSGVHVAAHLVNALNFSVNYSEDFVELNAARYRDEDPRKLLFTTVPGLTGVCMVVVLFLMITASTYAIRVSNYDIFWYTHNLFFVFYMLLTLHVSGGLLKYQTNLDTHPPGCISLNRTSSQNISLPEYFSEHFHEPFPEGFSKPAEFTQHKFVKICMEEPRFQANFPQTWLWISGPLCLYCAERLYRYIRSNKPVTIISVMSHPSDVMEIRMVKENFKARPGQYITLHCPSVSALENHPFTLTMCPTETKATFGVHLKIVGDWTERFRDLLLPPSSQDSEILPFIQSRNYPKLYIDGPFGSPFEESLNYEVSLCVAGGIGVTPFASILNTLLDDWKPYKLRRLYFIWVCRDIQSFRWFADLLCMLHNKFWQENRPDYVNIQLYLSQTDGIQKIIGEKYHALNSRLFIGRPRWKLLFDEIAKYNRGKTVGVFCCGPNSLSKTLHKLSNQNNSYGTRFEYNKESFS
Sequence of Torsin-1A (Homo sapiens) (O14656 whole entry, looked up): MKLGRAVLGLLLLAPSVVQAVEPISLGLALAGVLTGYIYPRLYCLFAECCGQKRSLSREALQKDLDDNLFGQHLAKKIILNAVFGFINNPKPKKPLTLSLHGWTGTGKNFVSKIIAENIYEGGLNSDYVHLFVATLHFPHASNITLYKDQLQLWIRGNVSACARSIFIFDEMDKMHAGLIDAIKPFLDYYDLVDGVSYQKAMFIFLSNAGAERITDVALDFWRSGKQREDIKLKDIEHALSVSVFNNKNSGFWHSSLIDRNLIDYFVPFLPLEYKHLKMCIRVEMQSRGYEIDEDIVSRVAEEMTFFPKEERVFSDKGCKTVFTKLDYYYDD
Sequence of Streptavidin (Streptomyces avidinii) (P22629 whole entry, looked up): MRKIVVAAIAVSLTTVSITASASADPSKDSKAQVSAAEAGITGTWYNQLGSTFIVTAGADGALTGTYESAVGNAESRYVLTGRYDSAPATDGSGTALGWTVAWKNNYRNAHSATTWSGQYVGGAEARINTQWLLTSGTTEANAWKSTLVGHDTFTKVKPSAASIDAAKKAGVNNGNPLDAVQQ
Sequence of NADPH oxidase 2 (Homo sapiens) (P04839 whole entry, looked up): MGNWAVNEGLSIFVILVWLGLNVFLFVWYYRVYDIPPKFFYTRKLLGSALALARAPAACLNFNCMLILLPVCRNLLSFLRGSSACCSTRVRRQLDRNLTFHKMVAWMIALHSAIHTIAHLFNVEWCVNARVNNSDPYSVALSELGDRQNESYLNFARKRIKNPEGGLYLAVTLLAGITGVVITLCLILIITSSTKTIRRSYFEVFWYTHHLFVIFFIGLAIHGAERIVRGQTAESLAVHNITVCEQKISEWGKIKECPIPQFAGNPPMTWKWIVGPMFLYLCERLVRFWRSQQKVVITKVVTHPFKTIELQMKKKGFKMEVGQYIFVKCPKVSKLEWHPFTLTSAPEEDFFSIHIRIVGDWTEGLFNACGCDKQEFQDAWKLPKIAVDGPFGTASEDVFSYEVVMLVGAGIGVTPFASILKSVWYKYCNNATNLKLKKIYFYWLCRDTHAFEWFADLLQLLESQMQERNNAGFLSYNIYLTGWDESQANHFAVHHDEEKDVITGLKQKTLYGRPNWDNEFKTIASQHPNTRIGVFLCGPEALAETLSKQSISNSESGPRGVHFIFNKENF

As for `CC(=O)OC[C@H]1O[C@@H](ON=C(C)C)[C@H](OC(C)=O)[C@@H](OC(C)=O)[C@@H]1OC(C)=O`, the composite z-score was 0.47 in [1]; -1.26 in assay [6]; -0.0695 in [7]; 0.456 in [8]; 0.188 in [9]; -0.856 in assay [10]. In [12], this molecule displayed a composite z-score of 0.145. Besides, the z-score in assay [2] is 0.238 (inactive); in assay [3] it was -0.291 (inactive); in [4], 0.499 (inactive); in assay [5] it was 0.101 (inactive); in assay [11], -1.83 (inactive); in assay [13], 0.421 (inactive). Besides, the z-score in assay [14] was 1.12 (inactive); in [15] it was 0.638 (inactive); in assay [16], 0.539 (inactive); in [17] it was 0.152; in assay [18], 1.27 (inactive); in assay [19] it was 0.378 (inactive). The z-score in [20] is -0.611.
Take `C=CC[C@@H]1C=C[C@H](ON=C(C)CCN2CCCc3nc(C)c(C)cc32)[C@@H](CO)O1`: the composite z-score in [1] was 0.621; in assay [6] it was 0.182; in [7], 0.528; in [8], 2.17; in assay [9], 2.07; in [10], 1.66. Also, the composite z-score in assay [12] is 0.97. For the same molecule, the z-score was -0.686 (inactive) in assay [2]; -0.0889 (inactive) in assay [3]; -0.0824 (inactive) in [4]; -0.299 (inactive) in assay [5]; 0.579 (inactive) in [11]; 3.7 (inactive) in assay [13]. Moreover, the z-score was 0.327 (inactive) in [14]; 0.206 (inactive) in assay [15]; 0.562 (inactive) in [16]; -1.04 in [17]; -0.297 (inactive) in assay [18]; -0.0344 (inactive) in [19]. For the same molecule, in assay [20], the z-score is -0.473.
Regarding `O=C1CCCC=C1C(O)C1CCCCC1` (stereo not given), the composite z-score in [1] was -0.028; in assay [6], -0.234; in assay [7] it was -0.122; in [8], -0.19; in assay [9], 0.44; in assay [10], 0.628. For the same molecule, the composite z-score in assay [12] was -0.312. Also, the z-score was 0.869 (inactive) in assay [2]; 0.993 (inactive) in assay [3]; 0.198 (inactive) in [4]; 0.85 (inactive) in assay [5]; 0.411 (inactive) in assay [11]; -0.0549 (inactive) in [13]. Also, the z-score in [14] was 0.494 (inactive); in assay [15] it was -0.663 (inactive); in [16], 0.0748 (inactive); in assay [17] it was -0.178; in assay [18], 1.46 (inactive); in assay [19], -0.419 (inactive). Further, the z-score in assay [20] is -0.928.
On to `COC(=O)[C@H](C)NC(=O)CCC1CC(OC(=O)NCCc2ccc(F)cc2)CC2(CCCC(COC(=O)NCC3CCCCC3)O2)O1` (stereo not given in full), for which the composite z-score in [1] is 0.374; in [6] it was 0.915; in assay [7] it was -0.0963; in assay [8], -0.0051; in assay [9], 0.348; in [10] it was 0.886. For the same molecule, the composite z-score in assay [12] was -0.0464. The z-score in assay [2] was -2.59 (inactive); in assay [3] it was 0.0852 (inactive); in assay [4] it was 0.819 (inactive); in assay [5] it was 0.676 (inactive); in assay [11], -0.56 (inactive); in [13], 0.731 (inactive). The z-score was -0.391 (inactive) in assay [14]; 0.701 (inactive) in assay [15]; -0.957 (inactive) in [16]; 1.77 in assay [17]; -0.763 (inactive) in [18]; -1.47 (inactive) in assay [19]. Further, the z-score in [20] is -1.68.
For the molecule `CCOC(=O)[C@H](Cc1ccccc1)NC(=O)CCC1CC(OC(=O)NCc2ccc3c(c2)OCO3)CC2(CCCC(COC(=O)NCCOc3ccccc3)O2)O1` (stereo not given in full), the composite z-score in assay [1] is 0.0544; in [6], 0.411; in [7], -0.177; in assay [8] it was 0.662; in assay [9], 0.184; in assay [10] it was 1.6. In [12], this molecule returned a composite z-score of -0.239. The z-score is -0.464 (inactive) in assay [2]; -1.09 (inactive) in assay [3]; -0.793 (inactive) in assay [4]; -0.361 (inactive) in assay [5]; 0.0897 (inactive) in assay [11]; -1.84 (inactive) in assay [13]. Moreover, the z-score was 0.179 (inactive) in assay [14]; -0.0818 (inactive) in assay [15]; 0.0514 (inactive) in [16]; -0.138 in assay [17]; 0.339 (inactive) in assay [18]; 0.519 (inactive) in assay [19]. The z-score in [20] amounted to 0.653.
Turning to `C=CC[C@@H]1C=C[C@H](ON=C2C[C@@H](O)[C@@H](O)[C@@H]3[C@@H]4C(=O)N(CC)C(=O)[C@@H]4CC[C@@H]23)[C@@H](CO)O1`, the composite z-score in assay [1] is -0.123; in [6] it was -0.816; in [7], -0.104; in assay [8], 0.862; in [9], 0.337; in assay [10], 0.652. This molecule also yielded a composite z-score in assay [12] of -0.208. The z-score in assay [2] is -2.05 (inactive); in [3] it was -1.39 (inactive); in assay [4] it was 2.83 (inactive); in assay [5], -0.247 (inactive); in assay [11] it was -0.887 (inactive); in assay [13] it was -0.146 (inactive). Besides, the z-score in assay [14] is -1.65 (inactive); in assay [15], 1.55 (inactive); in [16], -1.74 (inactive); in assay [17], 0.525; in assay [18], -0.284 (inactive); in [19], -0.621 (inactive). Also, the z-score in assay [20] is -2.07.
Take `COC(=O)[C@@H]1CC[C@H](C)[C@@H](c2ccc(Br)cc2)N1`: the composite z-score in [1] was 0.224; in assay [6], 0.0708; in [7] it was 0.0705; in [8], 0.387; in [9] it was 0.0795; in assay [10], -0.0173. Further, the composite z-score in assay [12] was -0.0879. For the same molecule, the z-score in [2] was 0.336 (inactive); in assay [3] it was -0.984 (inactive); in assay [4], 0.372 (inactive); in assay [5], -0.257 (inactive); in assay [11], -0.824 (inactive); in assay [13], -0.452 (inactive). Further, the z-score was -0.219 (inactive) in assay [14]; -0.772 (inactive) in [15]; -0.0454 (inactive) in assay [16]; -0.0984 in assay [17]; 1.62 (inactive) in [18]; -1.48 (inactive) in [19]. In addition, the z-score in assay [20] is -0.595.
As for `COc1ccc(O[C@H]2C=C[C@@H](c3ccccc3)O[C@@H]2CON=C2c3cc(OC)ccc3O[C@H](c3cccc(OC)c3)[C@H]2O)cc1`, the composite z-score is 0.288 in assay [1]; 0.414 in [6]; -0.224 in [7]; 0.0513 in [8]; 0.37 in [9]; 0.105 in assay [10]. The molecule also returned a composite z-score in assay [12] of -0.237. Moreover, the z-score in assay [2] was -0.0115 (inactive); in assay [3] it was -0.0389 (inactive); in assay [4], 0.913 (inactive); in [5], 0.411 (inactive); in assay [11], -1.41 (inactive); in assay [13] it was 4.7 (inactive). In addition, the z-score in assay [14] was 1.12 (inactive); in assay [15], -0.392 (inactive); in assay [16] it was 0.442 (inactive); in [17], -1.1; in assay [18], -0.0682 (inactive); in assay [19] it was 0.264 (inactive). For the same molecule, the z-score in assay [20] stood at 0.562.
